# The list is not random: actives were taken first. Their share in the collection is about 4.3%.
# TRPM1 prom inh: inhibitors of MITF-dependent TRPM1 promoter reporter, primary screen, cell-based, SK-MEL-5, single point, luciferase; SK-MEL-5 TRPM1 promoter luciferase, 24 h; inhibition, % at 12.5 µM; 0.83% of 330,000 active; AID 488899, 2010;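 active = mean inhibition across replicates of 60% or more, whatever share of single replicates reaches that level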
# Peg3 prom inh: Peg3 promoter-driven luciferase inhibitors, primary screen, cell-based, HeLa, luciferase luminescence; HeLa PEG-Prom luciferase reporter, overnight; inhibition, % at 20 µM; 1.7% of 360,000 active;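 active = inhibition of at least 50% at 20 µM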
# CHOP inhibitor: inhibitors of CHOP promoter induction, primary screen, cell-based, unfolded protein response, luciferase reporter; 3.8% of 220,000 active; inhibition, % at 10 µM; CHO-K1 CHOP-promoter luciferase, tunicamycin-induced, 15-18 h; AID 2732, 2010;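 active = compounds that reduced the stress-induced luciferase reporter signal by more than about 70% of percent inhibition, limit read from the data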;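 note: 0% = tunicamycin plus vehicle and 100% = wells without tunicamycin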
# CF NFkB inh: inhibitors of PAF-induced NF-kB signaling, primary screen, cell-based, GFP fluorescence, uHTS. KKLEB NF-kB-GFP reporter, GFP fluorescence overnight. 0.86% of 360,000 active. AID 588850, 2011. inhibition, % at 5 µM;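 active = at least 50% inhibition at 5 µM, scaled per plate between neutral and stimulator controls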;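 note: PAF is a Pseudomonas aeruginosa culture filtrate used as stimulus; plate controls were PAF-stimulated DMSO wells for no effect and unstimulated DMSO wells for full effect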
# KKLEB tox: cytotoxicity in KKLEB CF airway cells, primary screen, cytotoxicity control for CF NF-kB inhibitor project, cell-based, uHTS, fluorescence assay plates; 0.36% of 360,000 active; KKLEB CF airway cells viability, ATPlite luminescence, overnight; stronger effect = lower value; cells stimulated with P. aeruginosa culture filtrate; activity change (cytotoxicity), % at 5 µM;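 active = corrected activity change at or below -50% at 5 µM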
# HIF-2a block: HIF-2a reporter inhibitors, primary screen, luminescence, 786-0 RCC cells | 786-0 RCC cells HIF-2a reporter, luciferase luminescence, overnight | inhibition, % at 18.8 µM | 0.72% of 360,000 active | AID 624352, 2012;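 active = inhibition of the luminescence signal of 40% or more relative to plate controls, in a single-dose primary screen at 18.75 µM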
# * marks the source's active call; other numbers are inactive results; . = no result shown; ! = not active in a repeat.
SMILES,TRPM1 prom inh,Peg3 prom inh,CHOP inhibitor,CF NFkB inh,KKLEB tox,HIF-2a block
Nc1ccn([C@@H]2O[C@H](C(=O)N3CCCN(Cc4cccs4)CC3)[C@@H](O)[C@H]2O)c(=O)n1,.,7.7,.,-12.8,4.6,12.7
CCOc1ccc(CNC(=O)c2ccccc2NC(=O)C2=CSCCO2)cc1,7.0,-52.1,.,1.8,-16.9,0.1
Cc1ccc2nc(-c3cccc(SC4CCCCC4)c3)c(NCc3ccccc3)n2c1,-0.5,67.5*,.,38.8,-8.6,-45.3
COc1ccc(C(=O)NCCc2nnc3ccc(SCC(=O)Nc4ccccc4F)nn23)cc1,4.3,9.3,.,-6.3,9.9,12.9
O=C1[C@H](Cc2ccccc2)NCCCC[C@H](c2ccco2)N1Cc1ccccc1,8.2,29.7,.,22.6,-23.9,-11.0
O=C(Oc1c(CN2CCOCC2)cc(Cl)c2cccnc12)c1ccc(F)cc1,64.5*,40.4,40.7,2.9,11.8,28.4
Oc1cccc(Nc2c3ccccc3nc3ccccc23)c1,35.2,75.9*,.,-95.9,-11.0,39.6
COc1ccc(C(=O)NCCc2ccccc2F)cc1OC1CCN(C(C)=O)CC1,-9.5,6.7,.,-0.1,-2.8,-7.1
O=c1[nH]c2ccc(Cl)cc2c(-c2ccccc2)c1N1CCN(c2ccccn2)CC1,1.5,21.9,70.6*,7.0,8.2,14.6
Cc1cccn2c(=O)c3cc(C(=O)NC4CCCC4)sc3nc12,-10.4,-79.7,.,-11.0,10.1,-58.5
O=C1COc2ccc(-c3csc(=Nc4ccc(OC(F)F)cc4)n3CC3CCCO3)cc2N1 (stereo unspecified),17.7,33.6,78.0*,-22.9,-5.7,7.8
COc1cc(C2c3c(oc4ccccc4c3=O)C(=O)N2Cc2ccco2)ccc1O (stereo unspecified),-4.7,5.2,24.2,-3.6,-1.0,5.5
CCc1ccc(C(=O)COC(=O)CCc2nc3ccccc3c(=O)[nH]2)cc1,3.9,14.2,-12.5,6.7,2.5,-0.3
CCCC(=O)O[C@H]1C[C@@H](C)N(C(=O)c2ccccc2)c2ccc(C)cc21,12.0,40.0,73.9*,3.9,-9.8,21.6
O=C1/C(=C/Nc2ccc3c(c2)OCO3)CCc2ccccc21,15.4,9.5,76.7*,-18.1,-53.0*,-27.8
Nc1ccc(NC(=O)c2ccccc2)c2c1C(=O)c1ccccc1C2=O,23.6,31.5,-0.5,61.3*,-53.2*,2.6
CNc1c2cccc(C)c2nc2c(C(=O)NCCN(C)C)cccc12,100.2*,108.0*,.,95.1*,-38.6,61.7*
Cc1ccc(Cl)cc1N1CCN(C(=O)C2CCN(S(=O)(=O)c3c(C)nn(C)c3C)CC2)CC1,-3.6,50.6*,56.9,12.1,-12.7,9.4
CC(C)(C)c1ccc(-c2nnc(SCCC#N)n2C2CCCC2)cc1,12.7,25.9,71.5*,8.6,5.3,24.7
COCCn1c(SCC(=O)Nc2ccc(F)cc2F)nc2c([nH]c3ccccc32)c1=O,23.7,31.6,.,14.5,-12.7,5.1
CCOC(=O)c1c(-c2ccc(-c3ccccc3)cc2)csc1NC(=O)CNCCN(C)C,39.1,103.2*,.,16.7,-7.5,19.5
O=c1ccc(-c2ccc(S(=O)(=O)N3CCN(c4cccc(Cl)c4)CC3)o2)n[nH]1,7.3,22.4,.,-7.0,3.4,13.6
O=C(NC1CCCC1)C(C1CC1)n1c(-c2cc3ccccc3[nH]2)nc2ccccc21 (stereo unspecified),.,.,.,.,.,-241.0
CCc1ccc(Nc2n[n+](-c3ccccc3)c(-c3ccc(N(CC)CC)cc3)s2)cc1,68.2*,84.5*,.,33.1,1.1,-122.8
CCOC(=O)N/N=C(\c1ccccc1)C(O)c1ccccc1 (stereo unspecified),6.3,10.3,6.9,16.1,4.5,14.1
SMILES,TRPM1 prom inh,Peg3 prom inh,CHOP inhibitor,CF NFkB inh,KKLEB tox,HIF-2a block
Clc1ccc(OCc2nc(-c3ccccn3)no2)c(Br)c1,.,-161.3,72.0*,-24.8,-32.2,-56.0
CN1C(=O)/C(=N\OC(=O)c2cccc3ccccc23)c2ccccc21,37.1,74.4*,95.1*,7.9,-32.7,39.8
CC1CC(C)CN(C(=O)COC(=O)c2c[nH]c3ccccc23)C1 (stereo unspecified),14.6,3.3,.,5.4,16.1,-3.6
C/C(=N\Nc1nnc(-c2ccccc2)c(-c2ccccc2)n1)c1cccc([N+](=O)[O-])c1,-21.6,19.2,78.2*,33.8,-51.3*,10.1
O=[N+]([O-])c1ccc(S(=O)(=O)Nc2ccc(-c3ccccc3)cc2)cc1,.,32.0,.,39.6,-15.3,-0.5
Cc1ccc(-c2csc(=Nc3cccnc3)n2CCCn2ccnc2)cc1C,2.8,27.6,62.1,74.7*,-6.3,10.7
Cc1cccc2[nH]c(SCC(=O)N3CCOCC3)nc12,7.6,-29.8,3.5,9.9,1.4,-59.9
COc1cc(C)cc(C(=O)C=Cc2ccccc2)c1O,-28.4,-22.6,.,-7.5,-28.7,-34.4
CCOC(=O)C1=C(NC(=S)NC(=O)c2ccccc2)c2ccccc2CC1(C)CC (stereo unspecified),-1.0,42.0,47.7,8.9,-11.0,3.7
Cc1ccccc1CNC(=O)c1csc([C@H]2C[C@H](O)[C@@H](CO)O2)n1,.,5.9,.,-11.9,-7.4,4.2
CCNc1nc(SCCOc2ccc(Cl)cc2Cl)nc(N(C)C)n1,-3.6,5.3,91.0*,16.6,-3.1,-16.6
CC(C)(C)c1cc(C(F)(F)F)nc(SCCCNC(=O)c2ccco2)n1,1.5,20.2,86.3*,12.3,-4.5,13.7
CCOC(=O)NNc1ccc2nonc2c1[N+](=O)[O-],-0.7,.,13.1,.,.,.
CCN1/C(=C/c2cc[n+](CCCS(=O)(=O)[O-])c3ccccc23)Sc2ccccc21,3.8,16.1,-0.2,-2.0,-7.1,8.1
CC[N+](C)(CC)CCOC(=O)C(O)(c1ccccc1)C1CCCCC1 (stereo unspecified),-13.4,-9.9,17.7,53.8*,5.9,29.0
Cc1sc2ncn(CCn3cnc4sc(C)c(C)c4c3=O)c(=O)c2c1C,-1.2,24.0,89.8*,-8.4,-3.7,9.8
C=CCS(=O)(=O)N1CCC(CCOc2ccccc2)(C(=O)OCC)CC1,0.9,15.3,5.0,3.2,1.6,5.8
Oc1ccc(N=Nc2n[nH]c(-c3ccc(Cl)cc3)n2)cc1,-0.6,77.7*,75.2*,-21.4,21.4,-135.4
CC(C)C1OC(c2cccc(NC(=O)c3cccs3)c2)OCC1(C)C (stereo unspecified),-4.4,9.7,78.7*,0.0,-0.2,13.9
Cc1cccc(OCCCC(=O)Nc2nc3ccccc3[nH]2)c1,-5.5,-43.0,73.1*,17.3,-28.5,-48.4
Cc1cc(C)c(CSc2ncc(-c3ccc([N+](=O)[O-])cc3)[nH]2)c(C)c1,0.7,36.1,74.6*,-0.5,-5.9,-43.6

# Screening data: PubChem, several laboratories
